# ELG1 genotoxic – induces genotoxicity in HEK293T cells with luciferase-tagged ELG1; HEK293T ELG1-luciferase reporter, luminescence, 16 h; Potency, µM (series often up to 46 µM), for the others: at the highest dose activity change, positive = activation, actives largely listed as activators; 330,000 tested, 1.3% active; note: % of control where 0% means no effect; nearly all actives have a fitted effect of over 60% in size
#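 HEK293T cells expressing luciferase-tagged ELG1 were treated with compound or DMSO for 16 hr at 37°C. Luciferase activity was then read after 30 min with ONE-Glo at room temperature; rising signal flags genetic stress.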
# p53 reactivator – mutant p53 re-activation in reporter cells. 320,000 tested, 0.063% active. Potency, µM (top dose mostly 92.2 µM), inactives show at the top dose activity change, positive = activation, actives largely listed as activators. H1299 p53-A138V BP100-luciferase reporter, luminescence, 24 h; note: % of control where 0% means no effect; nearly all actives have a fitted effect of over 45% in size
#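 p53-null H1299 cells stably carrying temperature-sensitive p53-A138V and a BP100-luciferase reporter were pinned with compounds (4-point, 1:5 series) and held 24 hrs at 37 deg C. Luminescence was read 10 min after detection reagent.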
# NPC1 promoter act – activates the NPC1 promoter. Huh7 NPC1 promoter luciferase reporter, 24 h. Potency, µM (top dose mostly 9.22 µM), for inactives: at the top dose activation, usual class: activators. 320,000 tested, 2.4% active. AID 485313; note: % of control where 0% means no effect; nearly all actives have a fitted effect of over 60% in size
#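 Huh7 reporter cells (NPC1 promoter driving luciferase) are dosed with compound for 24 h at 37 °C, 5% CO2; luciferase detection reagent is then added and luminescence measured after 10 min at ambient temperature.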
# FLuc counter – counter-screen for miR-21 project: firefly luciferase inhibitors or activators; 360,000 tested, 6.9% active; P08659; purified FLuc, Km substrates, luminescence inhibition; Potency, µM (doses to about 57.5 µM), without a hit: at the highest dose activity change, negative = inhibition, most hits filed as inhibitors;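 note: plate controls were vehicle for no effect and reference inhibitor for full effect; nearly all actives have a fitted effect of over 55% in size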
# Target sequence (P08659 whole entry, looked up): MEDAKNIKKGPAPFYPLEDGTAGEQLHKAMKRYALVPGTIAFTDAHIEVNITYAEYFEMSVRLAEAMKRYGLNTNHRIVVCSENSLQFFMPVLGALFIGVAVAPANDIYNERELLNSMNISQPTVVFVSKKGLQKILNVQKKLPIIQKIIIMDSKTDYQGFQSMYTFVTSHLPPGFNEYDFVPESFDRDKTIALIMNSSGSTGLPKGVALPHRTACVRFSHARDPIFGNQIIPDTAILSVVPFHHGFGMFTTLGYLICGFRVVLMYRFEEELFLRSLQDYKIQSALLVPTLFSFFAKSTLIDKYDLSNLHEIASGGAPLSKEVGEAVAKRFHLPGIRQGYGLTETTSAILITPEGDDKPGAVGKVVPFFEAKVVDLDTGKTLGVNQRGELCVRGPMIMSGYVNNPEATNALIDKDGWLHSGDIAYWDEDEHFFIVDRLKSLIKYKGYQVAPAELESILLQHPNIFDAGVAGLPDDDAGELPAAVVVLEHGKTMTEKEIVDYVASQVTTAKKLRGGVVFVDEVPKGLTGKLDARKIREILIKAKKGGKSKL
#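 Purified P. pyralis luciferase, 10 nM final, with Km-level 10 uM D-luciferin and 10 uM ATP in 50 mM Tris acetate pH 7.5, 10 mM Mg acetate, 0.01% Tween-20, 0.05% BSA; 6-point qHTS titration about 60 µM downward; luminescence read.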
# SMN2 splice enh – increases expression of the SMN2 splice variant | HEK293 SMN2-luciferase splicing reporter, luminescence, 30-36 h | Potency, µM (doses to about 46.1 µM), without a hit: at the highest dose activity change, positive = activation, hits mostly activators | 210,000 tested, 2.8% active | AID 1458; note: % of control where 0% means no effect; nearly all actives have a fitted effect of over 55% in size
#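 qHTS luciferase splicing reporter: luminescence rises when SMN2 exon 7 is included in transfected HEK293 cells. Compound exposure lasted 30-36 h at 37C, with 4.5 mM final sodium butyrate as control, followed by a ONE-Glo read.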
# Rab9 promoter act – activates the Rab9 promoter | Huh7 Rab9 promoter-luciferase reporter, luminescence, 24 h | Potency, µM (series often up to 9.22 µM), for inactives: at the highest dose activation, negative = inhibition, usual class: activators | 320,000 tested, 2.8% active | AID 485297; note: % of control where 0% means no effect; nearly all actives have a fitted effect of over 60% in size
#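 Huh7 cells stably carrying Rab9 promoter–luciferase reporter, plated 1500 cells/well, compound added after 2 h and incubated 24 h at 37 °C; luciferase luminescence then read after 10 min with detection reagent.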
# * marks the source's active call; other numbers are inactive results; ? = inconclusive; · = no result shown; [ ] = another dose, or the depositor's remark. This is a sample that favours compounds with a hit; in the whole collection about 7.4% have one here. Calls come from the whole dose curve; as a rule, active = well fitted curve in the direction sought with a large enough effect; inconclusive = small, poorly fitted or top-dose-only effect, or another doubt; inactive = no such curve, though single readings can be large; an effect the other way counts as inactive or inconclusive. Potency is the fitted concentration of half-maximal effect.
SMILES,ELG1 genotoxic,p53 reactivator,NPC1 promoter act,FLuc counter,SMN2 splice enh,Rab9 promoter act
COc1cc(SC)ccc1C(=O)Nc1ccccc1C#N,9.2µM*,?,-1.4%,?,12.6µM*,3.1%
CC(C)(C)C(=O)c1sc(Nc2ccccc2)nc1N,1.3µM*,?,2µM*,5.36µM*,11.2µM*,2µM*
COc1ccc(-c2cn3cccnc3n2)cc1F,?,?,?,8.49µM*,15.8µM*,?
c1ccc(-c2nc(NCC3CCCO3)c3oc4ccccc4c3n2)cc1 (stereo not given),-7.8%,0.5%,0.5%,15.1µM*,-16.4%,-11.5%
COc1ccc(C(=O)O/N=C(\N)c2ccccc2)cc1,1.83µM*,9.1%,0.501µM*,0.213µM*,·,1.41µM*
Brc1ccccc1-n1nnc(-c2cccnc2)n1,10.1%,5.6%,?,16.9µM*,·,?
c1ccc(CSc2nnc(-c3c[nH]c4ccccc34)o2)cc1,?,?,?,8.49µM*,?,?
CC1(C)NC(=O)N(CCCCOc2ccc(Br)cc2Cl)C1=O,6.6%,-3.0%,0.0%,-14.9%,-6.6%,5.3%
Cc1cc(NC(=O)C(C)C)ncc1NC(=O)c1ccco1,-0.8%,16.1%,-4.4%,0.0%,·,6.1%
CCn1c(SCC(=O)c2ccccc2)nnc1-c1cccc(Cl)c1,·,·,·,?,-13.1%,·
O=C1/C(=C/c2cccs2)Sc2ccccc21,?,?,13.5%,1.07µM*,?,?
Cc1ccc(/C=N/NC(=O)c2ccccn2)o1,?,?,?,23.9µM*,?,?
CCOc1ccc(NC(=O)CSc2ncn[nH]2)cc1,10.6%,2.4%,10.9%,?,1.2%,21.8%
O=C(CCn1cccn1)NCc1ccc(Cl)cc1,·,·,·,-1.9%,·,·
CCOC(=O)CSc1ccc(C(=O)Nc2ccc(OC)cc2)cn1,-0.1%,-3.1%,-0.8%,?,6.9%,-3.8%
COc1cccc(/C=N/NC(=O)C(=O)N2CCCC2)c1O,?,?,7.1%,15.1µM*,-47.9%,11.0%
CC(C)CCNc1ncnc2c1cnn2Cc1ccccc1Cl,-3.8%,1.0%,-3.1%,-1.4%,·,0.3%
Cc1cc(C)cc(NC(=O)Cc2csc(COc3cccc(C)c3)n2)c1,·,·,·,-19.2%,·,·
O=C(Nc1ccc2ccccc2c1)c1cccnc1,?,?,3.98µM*,9.53µM*,?,1.41µM*
CCN(CC)S(=O)(=O)c1cccc(NC(=O)c2cc3ccccc3o2)c1,-3.9%,?,0.1%,12µM*,-19.0%,9.1%
C=CCOC(=O)C(=O)/C=C/c1ccc2c(c1)Cc1ccccc1-2,7.3%,6.2%,-0.7%,10.7µM*,·,2.2%
Cc1ccc(-n2ccnc(NCCc3ccc(S(N)(=O)=O)cc3)c2=O)c(C)c1,·,·,·,3.5%,·,·
O=C(CN1C(=O)S/C(=C\c2cccs2)C1=O)Nc1ccc(O)c(C(=O)O)c1,2.0%,1.4%,-6.0%,?,·,-13.3%
CCN(CC)CCNC(=O)c1sc2nc3n(c(=O)c2c1C)CCCCC3,·,·,·,-5.5%,·,·
Nc1cc(-c2ccc(Cl)cc2)nn1-c1ccccc1,?,11.0%,3.16µM*,6.01µM*,14.1µM*,3.16µM*

# Screening results deposited in PubChem by National Center for Advancing Translational Sciences (NCATS).
